USP2a inh: inhibitors of human ubiquitin-specific protease USP2a; 330,000 tested, 0.01% active; USP2 core, Ub-CHOP2 coupled fluorogenic reporter, 485/531; O75604; Potency, µM (top dose mostly 38.3 µM), without a hit: at the top dose activity change, negative = inhibition, hits mostly inhibitors;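 further: potency means the concentration at half of the fitted maximal effect; plate controls were DMSO wells for no effect and full inhibition by NEM control for full effect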
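Deubiquitinase activity read as fluorescence (485/531 nm) after Ub-CHOP2 cleavage activates the enterokinase reporter on its substrate; USP2 core 10nM, Ub-CHOP2 and substrate 25nM each, 30min compound preincubation then 60min RT; data normalized to NEM, curves fitted.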
USP1 inh: inhibitors of human USP1/UAF1 deubiquitinase | recombinant USP1/UAF1, Ub-Rhodamine cleavage fluorescence | O94782 | AID 743255 | 390,000 tested, 0.23% active | Potency, µM (titrated, usually from 57.1 µM), for inactives: at the highest dose activity change, negative = inhibition, hits mostly inhibitors; further: potency means the concentration at half of the fitted maximal effect; nearly all actives have a fitted effect of over 60% in size
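Step one: compound is pinned into 1nM USP1/UAF1 in HEPES pH 7.8 buffer with TCEP. Step two: 15 min room-temperature incubation. Step three: Ub-Rho (150nM final) starts cleavage, tracked by fluorescence over six one-minute reads.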
WRN helicase inh: blocks human WRN helicase | Q14191 | WRN helicase unwinding, fluorescent forked duplex, kinetic | Potency, µM (highest dose often 114 µM), without a hit: at the top dose activity change, negative = inhibition, hits mostly inhibitors | 360,000 tested, 0.46% active; further: potency means the concentration at half of the fitted maximal effect; nearly all actives have a fitted effect of over 55% in size
Target sequence (Q14191 whole entry, looked up): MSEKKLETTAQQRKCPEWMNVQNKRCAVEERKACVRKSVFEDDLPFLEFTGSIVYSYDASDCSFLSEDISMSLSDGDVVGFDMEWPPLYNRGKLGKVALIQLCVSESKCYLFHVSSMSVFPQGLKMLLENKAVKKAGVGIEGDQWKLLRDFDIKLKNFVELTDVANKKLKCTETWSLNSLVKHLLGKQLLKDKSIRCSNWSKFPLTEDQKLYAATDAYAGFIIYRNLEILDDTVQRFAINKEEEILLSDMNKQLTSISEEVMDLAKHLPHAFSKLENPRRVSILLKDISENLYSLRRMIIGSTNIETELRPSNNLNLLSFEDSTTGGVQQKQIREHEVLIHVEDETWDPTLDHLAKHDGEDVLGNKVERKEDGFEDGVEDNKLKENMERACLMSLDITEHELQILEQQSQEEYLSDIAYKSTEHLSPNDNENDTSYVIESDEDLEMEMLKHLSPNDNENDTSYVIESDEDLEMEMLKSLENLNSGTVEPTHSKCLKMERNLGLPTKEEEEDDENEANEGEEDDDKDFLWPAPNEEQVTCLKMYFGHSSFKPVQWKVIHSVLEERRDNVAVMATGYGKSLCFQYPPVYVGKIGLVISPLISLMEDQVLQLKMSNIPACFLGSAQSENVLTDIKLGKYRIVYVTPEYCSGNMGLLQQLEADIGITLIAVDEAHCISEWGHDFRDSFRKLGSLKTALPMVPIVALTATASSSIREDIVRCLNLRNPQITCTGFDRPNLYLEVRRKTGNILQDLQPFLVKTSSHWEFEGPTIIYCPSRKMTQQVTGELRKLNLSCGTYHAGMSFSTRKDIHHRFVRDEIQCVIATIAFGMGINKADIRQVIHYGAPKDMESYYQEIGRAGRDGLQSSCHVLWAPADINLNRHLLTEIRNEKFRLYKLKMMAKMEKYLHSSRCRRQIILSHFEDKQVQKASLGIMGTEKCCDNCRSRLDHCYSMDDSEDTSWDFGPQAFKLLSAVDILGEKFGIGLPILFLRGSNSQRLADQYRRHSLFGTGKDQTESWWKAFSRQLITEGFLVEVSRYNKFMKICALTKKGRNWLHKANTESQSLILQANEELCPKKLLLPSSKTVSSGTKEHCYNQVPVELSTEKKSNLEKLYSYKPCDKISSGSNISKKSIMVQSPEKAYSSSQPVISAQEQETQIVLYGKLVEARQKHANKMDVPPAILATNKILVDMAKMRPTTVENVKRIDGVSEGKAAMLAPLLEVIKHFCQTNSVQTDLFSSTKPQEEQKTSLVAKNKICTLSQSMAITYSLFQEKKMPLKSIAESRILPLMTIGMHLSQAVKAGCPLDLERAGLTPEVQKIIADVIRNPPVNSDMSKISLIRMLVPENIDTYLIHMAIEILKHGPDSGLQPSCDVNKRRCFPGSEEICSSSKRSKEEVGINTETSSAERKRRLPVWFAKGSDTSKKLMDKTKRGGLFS
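Kinetic red-fluorescence monitoring (525/598 nm) tracks WRN helicase activity after 100 nM fluorophore-quencher forked duplex and 2 mM ATP are added to 20 nM enzyme pretreated 15 min at room temperature with compound.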
PLK1 PBD block: inhibitors of human PLK1 polo-box domain binding. Plk1 PBD binding of FITC phosphopeptide, fluorescence polarization. 360,000 tested, 2.8% active. Potency, µM, without a hit: max response, negative = inhibition, hits mostly inhibitors. P53350; further: potency means the concentration at half of the fitted maximal effect; series mostly up to about 57 µM; nearly all actives have a fitted effect of over 65% in size
PI5P4Ka inh: inhibitors of human PI5P4K alpha. PI5P4Kalpha enzyme, ADP-Glo luminescence, 60 min; stronger effect = lower value. max response, %. P48426. 330,000 tested, 1.2% active; active means max response of -50% or lower; inconclusive means between -30% and -50%; inactive means -30% or higher; further: value at the top dose of about 77 µM
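Single end-point luminescence (ADP-Glo) quantified ADP from PI5P4Kalpha turnover; ATP 5 microM final, 1 h at RT, 0.1% CHAPS and 0.28 mM EGTA in HEPES pH 7.4.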
Starred values were filed as active, the others as inactive; ? = inconclusive; nt = no result given; [ ] = dose if it differs, or a comment. Rows were chosen to be rich in hits. Some 3.3% of all compounds tested hit in one or more screens of this group. Unless noted, the call rests on the fitted dose curve; in most records, active means well fitted curve in the direction sought with a large enough effect; inconclusive means small, poorly fitted or top-dose-only effect, or another doubt; inactive means no such curve, though single readings can be large; an effect the other way counts as inactive or inconclusive. Unless noted, on the % scale 0 is the no-effect control and ±100 the full control effect.

SMILES | USP2a inh | USP1 inh | WRN helicase inh | PLK1 PBD block | PI5P4Ka inh
CC1OC(Nc2cccc3ccccc23)C(O)C(O)C1O (stereo unspecified) | 3% | 22µM* | -5% | -7% | nt
CC(=O)Nc1cc(C(=O)CSc2nnc(C3CC3)n2C2CC2)ccc1O | 2% | -11% | ? | -13% | -72*
Cc1sc2nc3c(C(=O)N4CCCC4)cc(C(=O)c4ccccc4O)cn3c(=O)c2c1C | 0% | -25% | -10% | 24µM* | -2
CNC1(c2nnnn2-c2ccccc2C)CCOC(C)(C)C1 (stereo unspecified) | -1% | -19% | 0% | 15µM* | ?
CCOc1ccc(/C=C/c2nc(C#N)c(NC(C)c3ccccc3)o2)cc1 (stereo unspecified) | nt | -13% | nt | nt | nt
COc1ccc2cc(C(N)=O)c(=Nc3ccc(C)cc3)oc2c1 | 1% | -3% | 1% | -8% | 8
O=C(NCc1ccccc1F)C(=O)NCC(c1ccco1)S(=O)(=O)c1cccs1 (stereo unspecified) | nt | -25% | nt | nt | nt
CCSc1ncc(Cl)c(C(=O)N(Cc2ccc(N(C)C)cc2)Cc2ccco2)n1 | nt | -14% | nt | nt | nt
CNC(=S)N(Cc1ccc(OC)cc1)Cc1cc2cccc(C)c2[nH]c1=O | 1% | -10% | -18%[57.1 µM] | 13µM* | -20
CN(C(=O)CSc1nc2ccc(NC(=O)c3ccc(F)cc3)cc2s1)c1ccccc1 | nt | -13% | nt | nt | nt
CC1(C)CC(=O)C(C=NCCN2CCOCC2)=C(O)C1 | 0% | -8% | -4% | -10% | nt
CCn1c(SCC(=O)Nc2cccc(Cl)c2)nnc1-c1nonc1NC(C)=O | nt | -8% | nt | nt | nt
Cc1cc(NC(=O)CCCN2C(=O)c3cccnc3C2=O)no1 | 1% | -1% | 25% | 3µM* | ?
Nc1c(C(=O)N2CCOCC2)sc(=S)n1-c1ccccc1 | -1% | -19% | -1% | 11µM* | nt
O=C(O)/C=C/c1ccc(S(=O)(=O)NCc2cccnc2)cc1 | 0% | -18% | 6% | 24µM* | -7
COC1=CC(=Cc2c(N)n3nc(CC(=O)N4CCCCC4)sc3nc2=O)C=C(OC)C1=O | 13% | ? | -10%[11.6 µM] | 79% | -58*
CC1CCc2sc(-c3n[nH]c(=S)o3)cc2C1 (stereo unspecified) | 2% | -22% | -2% | -13% | -68*
O=C(Cn1c(=O)n(Cc2nc(-c3ccccc3)no2)c(=O)c2cc3c(cc21)OCO3)Nc1ccc(Cl)cc1 | nt | -6% | nt | nt | nt
Cc1ccc(-n2c(N)c(C(=O)N3CCCCC3)sc2=S)cc1 | -1% | -13% | -8% | 24µM* | -18
CCCC1=Nc2cc(C(=O)N3CCCC3)ccc2Sc2ccc(C)cc21 | 1% | -16% | 0% | 27µM* | -1
CCOCCCNC(=O)Cn1cnc2c(cnn2-c2ccc(OC)cc2)c1=O | 0% | -11% | 14% | 27µM* | -4
CO/N=C/c1c(C(=O)OC)nn(-c2ccccc2)c1Cl | 12% | -20% | 2% | 3.8µM* | ?
O=C(O)CN1C(=O)/C(=C\c2ccccc2OCc2ccccc2)SC1=S | nt | -16% | -8% | ? | -15
COC(=O)c1ccc(NC(=O)CCn2cnnn2)cc1 | nt | -20% | nt | nt | nt
O=C(Nc1ccc(Cl)c([N+](=O)[O-])c1)ONC1=NCCCCC1 | 0% | -17% | -4% | 27µM* | 13
SMILES | USP2a inh | USP1 inh | WRN helicase inh | PLK1 PBD block | PI5P4Ka inh
Cc1cc(=O)cc(C)n1-c1ccc(Br)cc1 | -2% | -8% | 16µM* | ? | 13
Cc1ccc(Nc2nnc(-c3ccc4c(c3)OCO4)o2)c(C)c1 | 2% | -5% | 3% | 21µM* | ?
CN1CCN(C(=S)NC(=O)c2ccc(Br)cc2)CC1 | -1% | -21% | 3% | 3% | -8
CCc1ccc(CNC(=O)C2CCN(C(=O)c3ccc(-n4ccc5ccccc54)s3)CC2)cc1 | nt | -26% | nt | nt | nt
CCOCCc1nn2c(=O)cc(COC(=O)c3ccco3)nc2s1 | nt | 3% | nt | nt | nt
Cc1oncc1-c1cn2ccccc2n1 | 0% | -14% | 0% | -4% | 0
CCOC(=O)c1nc2sc3c(c2c(=O)[nH]1)CCCC3 | -1% | -7% | -9% | -21% | -13
O=C(O)c1ccn2c(C(=O)c3ccc(Cl)cc3)c(-c3ccccc3)cc2c1 | 0% | 2% | 6% | 38µM* | -1
COc1ccccc1N1CCNC(C)C1=O (stereo unspecified) | 0% | 2% | -8% | 8.4µM* | -1
CCCCOc1ccc(S(=O)(=O)NCc2csc(-c3ccc(OC)cc3)n2)cc1 | nt | 14% | nt | nt | nt
Cc1ccc(-n2nnnc2CNC(=O)c2ccc(F)cc2)cc1C | nt | -22% | nt | nt | nt
CC(/C=C1\SC(=S)N(NS(=O)(=O)c2ccc(C)cc2)C1=O)=C\c1ccccc1 | -2% | ? | ? | 19µM* | ?
CN(C)CCNc1cnn(-c2ccccc2)c(=O)c1Cl | 1% | -12% | 2% | -1% | -6
CCOC(=O)c1c(C)[nH]c(C)c1C(=O)COC(=O)CNC(=O)c1ccc(OCC)cc1 | -1% | 8% | 0% | 30µM* | -8
COc1ccc(N2CCCC2)c(NC(=O)c2ccc([N+](=O)[O-])o2)c1 | 3% | -24% | -7% | 24µM* | 0
Oc1ccc2ccccc2c1C=NC1CCCCC1 | -10% | -23% | -24% | ? | -22
CCOc1ccccc1NC(=O)Nc1cc2c(cc1N1CCCCC1)n(CC)c(=O)n2CC | nt | -11% | nt | nt | nt
O=C(NCc1ccccc1F)C(=O)NCC(c1cccs1)S(=O)(=O)c1cccs1 (stereo unspecified) | nt | 0% | nt | nt | nt
Cc1ccc(C(=O)CSc2nsc(C)c2C#N)cc1 | 3% | -13% | 1% | 15µM* | -24
COc1cccc(CNC(=O)CCNS(=O)(=O)c2ccc3c(c2)CCCC(=O)N3)c1 | nt | -24% | nt | nt | nt
c1coc(-c2nn3c(Cn4nnc5ccccc54)nnc3s2)c1 | 0% | -17% | -6% | 27µM* | nt
CC(C)(C)C(=O)Nc1cccc(C(=O)OCc2cc(=O)n3nc(C4CC4)sc3n2)c1 | nt | -9% | nt | nt | nt
O=C(c1cc(Cl)ccc1Cl)N1CCc2ccccc21 | -2% | -25% | -24% | 27µM* | ?
N=C1C(c2ccccc2)=C(O)CN1c1cccc(S(N)(=O)=O)c1 | 2% | -16% | -7% | -13% | -3
O=C(Cn1c(=O)oc2ccccc21)Nc1n[nH]c(=S)s1 | 3% | -19% | -6% | ? | -79*
COc1ccc(OCCCCn2c(C3CC(=O)N(c4cccc(Cl)c4)C3)nc3ccccc32)cc1 (stereo unspecified) | nt | -12% | nt | nt | nt
OC(c1ccccc1)c1nc2ccccc2s1 (stereo unspecified) | -1% | 1% | 0% | 12µM* | -27
Cc1ccc(-c2noc(-c3nnn(CC(=O)Nc4cccc(C(F)(F)F)c4)c3N)n2)cc1 | nt | -1% | nt | nt | nt
